# Inconclusive results are not listed. Entries that show only a call come without a potency. Values without a mark were called inactive. Activity calls are given as the source filed them. Unless noted, calls come from the whole dose curve; as a rule, active = well fitted curve in the direction sought with a large enough effect in the repeat runs; inconclusive = weak or mixed curves; inactive = no such curve, though single readings can be large; an effect the other way counts as inactive or inconclusive.
# Tests used:
# [1] = qHTS assay to identify small molecule antagonists of the vitamin D receptor (VDR) signaling pathway - cell viability counter screen (AID 743225); settings: VDR-bla HEK293T viability, CellTiter-Glo luminescence, 16 h; series mostly up to 61 µM; note: nearly all actives have a fitted effect of over 50% in size
# Procedure, shortened: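 Parallel cytotoxicity test: VDR-UAS-bla HEK 293T, 3 nM (final) 1-alpha,25-dihydroxyvitamin D3 with test compound, 16 h, 37C. Endpoint is CellTiter-Glo luminescence in the same wells.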
# [2] = qHTS assay to identify small molecule agonists of the endoplasmic reticulum stress response signaling pathway - cell viability counter screen (AID 1159517; calls by dose curve; note: nearly all actives have a fitted effect of over 50% in size; note: potency is the fitted concentration of half-maximal effect;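 for activity change, negative = cytotoxicity: HeLa cells carrying an ER stress response element beta-lactamase reporter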); settings: ESRE-bla HeLa viability, CellTiter-Glo luminescence, 5 h; series mostly up to 61 µM
# Procedure, shortened: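 Cells, HeLa ESRE-bla; density, 1,500/well; dosing, 5 hr at 37 C, 5% CO2; readout, CellTiter-Glo luminescence after 30 min RT.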
# [3] = qHTS assay to identify small molecule antagonists of the retinoid-related orphan receptor gamma (ROR-gamma) signaling pathway - cell viability counter screen (AID 1159520); settings: Tet-on RORgamma CHO cells viability, ATP luminescence, 16 h; series mostly up to 92.4 µM; note: nearly all actives have a fitted effect of over 50% in size; note: potency is the fitted concentration of half-maximal effect
# Procedure, shortened: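 Cytotoxicity was read from cellular ATP (CellTiter-Glo luminescence) after 16 hr at 37 C with 1 uM doxycycline induction. The inducer was added 2 hr after compound transfer to Tet-on ROR gamma CHO cells.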
# [4] = target: Nuclear receptor ROR-gamma (Homo sapiens) (UniProt P51449); experiment: qHTS assay to identify small molecule antagonists of the retinoid-related orphan receptor gamma (ROR-gamma) signaling pathway (AID 1159521; note: nearly all actives have a fitted effect of over 50% in size; note: potency is the fitted concentration of half-maximal effect;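 for activity change, negative = inhibition: CHO cells with doxycycline inducible ROR-gamma driving an RORE luciferase reporter; top concentration of the series differs between compounds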); settings: Tet-on RORgamma CHO cells, RORE-luciferase, 16 h; series mostly up to 92.4 µM
# Procedure, shortened: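 Decreased RORE-driven luciferase luminescence indicates antagonism. Tet-on RORγ CHO cells received compound, then 1 uM final doxycycline 2 h later; signal read after 16 h incubation.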
# [5] = qHTS assay to identify small molecule agonists of the AP-1 signaling pathway - cell viability counter screen (AID 1159525; calls by dose curve; note: nearly all actives have a fitted effect of over 55% in size; note: potency is the fitted concentration of half-maximal effect); settings: ME-180 AP-1-bla cells viability, ATP luminescence, 5 h; series mostly up to 76.8 µM
# Procedure, shortened: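 Luminescent ATP readout (Cell Titer Glo, 30 min RT), normalised to DMSO and tetra n-octyl ammonium bromide controls. Cells were ME-180 AP-1-bla in 0.5% dialyzed FBS Opti-MEM, with a 5 h, 37 °C compound exposure.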
# [6] = qHTS assay to identify small molecule agonists of the RXR signaling pathway - cell viability counter screen (AID 1159529); settings: RXR-alpha-bla HEK293T viability, CellTiter-Glo, 16 h; series mostly up to 76.8 µM; note: nearly all actives have a fitted effect of over 50% in size; note: potency is the fitted concentration of half-maximal effect;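 for activity change, negative = cytotoxicity: HEK 293T cells carrying an RXR-alpha UAS beta-lactamase reporter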
# Procedure, shortened: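 In this parallel viability measure, GeneBLAzer RXR-alpha HEK 293T cells (2% charcoal-stripped FBS) were given a 5 hr preincubation, treated with compounds 16 hr at 37 C, and read by CellTiter-Glo luminescence.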
# [7] = qHTS assay to identify small molecule antagonists of the retinoid acid receptor (RAR) signaling pathway - cell viability counter screen (AID 1159551); settings: C3RL4 cells viability, ATP luminescence (CellTiter-Glo), 6 h; series mostly up to 92.4 µM; note: nearly all actives have a fitted effect of over 35% in size; note: potency is the fitted concentration of half-maximal effect
# Procedure, shortened: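 C3RL4 RARE-luciferase cells, 1,000/well, incubated overnight, then dosed with compound plus 1 uM retinol (final). After 6 hr at 37 C, viability read by CellTiter-Glo ATP luminescence following 30 min at room temperature.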
# [8] = qHTS assay to identify small molecule agonists of the AP-1 signaling pathway (AID 1159526; calls by dose curve); settings: ME-180 (cervical carcinoma) AP-1-bla reporter, beta-lactamase FRET ratio, 5 h; series mostly up to 76.8 µM
# [9] = target: Retinoic acid receptor RXR-alpha (Homo sapiens) (UniProt P19793); experiment: qHTS assay to identify small molecule agonists of the RXR signaling pathway (AID 1159527; calls by dose curve; note: nearly all actives have a fitted effect of over 35% in size); settings: HEK293T RXRa-UAS-bla, beta-lactamase ratio, 16 h; series mostly up to 76.8 µM
# Chain of Retinoic acid receptor RXR-alpha (Homo sapiens) (P19793 whole entry, looked up): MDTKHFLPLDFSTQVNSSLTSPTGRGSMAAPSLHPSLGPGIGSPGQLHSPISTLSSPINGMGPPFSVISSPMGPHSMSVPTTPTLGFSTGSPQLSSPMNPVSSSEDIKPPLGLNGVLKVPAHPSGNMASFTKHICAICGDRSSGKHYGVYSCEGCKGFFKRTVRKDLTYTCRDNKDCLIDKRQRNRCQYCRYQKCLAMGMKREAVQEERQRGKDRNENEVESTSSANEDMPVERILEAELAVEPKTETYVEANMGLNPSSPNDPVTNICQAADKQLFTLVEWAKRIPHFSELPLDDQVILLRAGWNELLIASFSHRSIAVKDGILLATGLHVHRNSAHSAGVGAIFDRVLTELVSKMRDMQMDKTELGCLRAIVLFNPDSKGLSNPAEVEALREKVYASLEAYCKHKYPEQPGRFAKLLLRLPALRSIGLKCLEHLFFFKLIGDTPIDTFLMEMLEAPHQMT
# Procedure, shortened: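 16 hr incubation of compound-treated RXR-alpha-UAS-bla HEK 293T cells (2% charcoal-stripped FBS, 37 C) preceded a 2 hr room-temperature LiveBLAzer FRET substrate step and blue/green fluorescence measurement.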
compound,measurement,setting,value
CO[C@H]1C=CO[C@@]2(C)Oc3c(C)c(O)c4c(O)c(cc(O)c4c3C2=O)NC(=O)/C(C)=C\C=C/[C@H](C)[C@H](O)[C@@H](C)[C@@H](O)[C@@H](C)[C@H](OC(C)=O)[C@@H]1C,Potency,[1],inactive
same,Potency,[2],inactive
same,Potency,[3],inactive
same,Potency,[4],43.6 µM (active)
same,Potency,[5],49.3 µM (active)
same,Potency,[6],12.4 µM (active)
O=C(NO)c1ccccc1,Potency,[2],inactive
same,Potency,[3],inactive
same,Potency,[4],inactive
same,Potency,[5],inactive
same,Potency,[7],inactive
C[C@@]12C(=O)OC(=O)[C@]1(C)C1CCC2O1,Potency,[2],inactive
same,Potency,[3],4.22 µM (active)
same,Potency,[4],4.22 µM (active)
same,Potency,[6],inactive
same,Potency,[7],8.41 µM (active)
COc1cc(C(C)C)c2c(c1)S(=O)(=O)N(COc1cc(=O)n3cccc(OCCN4CCCCC4)c3n1)C2=O,Potency,[1],inactive
same,Potency,[2],inactive
same,"activity, negative = cytotoxicity",[3],-0.0922% [at 19 µM]
same,"activity change, negative = inhibition",[4],-4.73% [at 19 µM]
same,"viability change, negative = cytotoxic",[5],-17.4% [at 15.8 µM]
same,activation,[8],7.65% [at 15.8 µM]
same,"activity change, negative = cytotoxicity",[6],-5.15% [at 15.8 µM]
same,"activity change, negative = cytotoxicity",[7],5.72% [at 19 µM]
Brc1ccccc1-c1ccccc1,Potency,[2],41.3 µM (active)
same,Potency,[3],inactive
same,Potency,[4],inactive
same,Potency,[5],inactive
same,Potency,[9],inactive

# Reference: PubChem BioAssay (Tox21)
